Bioassay records: PubChem BioAssay, several laboratories
ROMK mod – modulators of human ROMK potassium channel; 2% of 130,000 active; Tet-inducible ROMK, thallium flux fluorescence; actives lie on both sides; P48048; B-score at 10 µM;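 active = signal ratio slope over the read window, or its plate-corrected B-score, at least 3 SD from the plate mean, either direction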;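 note: B-score of the F/F0 ratio slope over 7 to 12 s after thallium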
WT yeast gro inh – growth inhibition of WT yeast, mitochondrial fusion screen | mitochondrial fusion phenotypic screen, WT strain | inhibition, % at 10 µM | 2.1% of 190,000 active; in the data active = inhibition above about 58%; tested in S. cerevisiae
m-calpain inh – calpain II (pig) inhibition; purified calpain II, fluorogenic peptide substrate, 30 min; inhibition, % at 16 µM; 0.37% of 220,000 active; AID 1236;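 active = inhibition above about 50%, limit read from the data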
Lmaj promast – inhibitors of Leishmania major promastigote growth; AID 1063; 9% of 200,000 active; inhibition, % at 10 µM; Leishmania major promastigotes, resazurin fluorescence viability; in the data active = inhibition above about 50%;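 note: promastigotes grown with compound for 44 hours at 28 °C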
KCC2 mod – KCC2 (human) Cl- transport modulation; KCC2 cells, thallium flux FluoZin-2 fluorescence; B-score of Tl+ flux slope (higher = more flux/activation; lower = inhibition) at 10 µM; 2.2% of 190,000 active; AID 1456;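 active = thallium flux slope and its plate-corrected score both differing from the plate sample mean at a set confidence after two filtering rounds, in either direction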;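 note: slope of fluorescence scaled to starting intensity during 10 to 20 s after thallium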
Target sequence (Q9H2X9 whole entry, looked up): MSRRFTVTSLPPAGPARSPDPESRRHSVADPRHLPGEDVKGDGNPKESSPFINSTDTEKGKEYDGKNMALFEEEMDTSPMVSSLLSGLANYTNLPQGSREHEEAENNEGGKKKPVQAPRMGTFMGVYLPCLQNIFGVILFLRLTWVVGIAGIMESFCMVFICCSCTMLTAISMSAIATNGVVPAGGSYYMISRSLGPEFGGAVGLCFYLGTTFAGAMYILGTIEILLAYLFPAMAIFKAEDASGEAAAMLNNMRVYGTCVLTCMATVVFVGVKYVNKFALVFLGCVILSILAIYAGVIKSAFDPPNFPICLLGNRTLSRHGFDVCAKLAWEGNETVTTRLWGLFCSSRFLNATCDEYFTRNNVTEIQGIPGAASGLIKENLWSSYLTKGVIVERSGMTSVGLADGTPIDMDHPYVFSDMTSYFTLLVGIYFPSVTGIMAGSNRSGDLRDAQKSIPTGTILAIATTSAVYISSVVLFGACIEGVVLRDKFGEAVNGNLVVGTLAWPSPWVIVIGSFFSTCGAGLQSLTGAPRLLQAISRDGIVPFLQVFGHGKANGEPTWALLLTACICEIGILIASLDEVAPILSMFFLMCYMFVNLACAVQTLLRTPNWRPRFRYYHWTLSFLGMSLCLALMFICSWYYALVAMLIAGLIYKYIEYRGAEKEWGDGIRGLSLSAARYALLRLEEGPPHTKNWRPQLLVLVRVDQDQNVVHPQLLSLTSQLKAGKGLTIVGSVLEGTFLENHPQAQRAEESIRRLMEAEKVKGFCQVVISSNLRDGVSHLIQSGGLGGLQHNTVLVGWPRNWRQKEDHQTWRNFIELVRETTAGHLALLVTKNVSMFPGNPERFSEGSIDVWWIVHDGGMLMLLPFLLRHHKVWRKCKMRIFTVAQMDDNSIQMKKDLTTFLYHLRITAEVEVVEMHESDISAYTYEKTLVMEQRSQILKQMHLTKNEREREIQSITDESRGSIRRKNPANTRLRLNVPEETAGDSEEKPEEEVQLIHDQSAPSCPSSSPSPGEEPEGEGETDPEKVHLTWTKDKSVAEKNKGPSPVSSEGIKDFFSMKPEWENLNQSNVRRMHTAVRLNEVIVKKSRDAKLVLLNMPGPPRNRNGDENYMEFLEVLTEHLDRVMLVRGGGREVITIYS
* marks the source's active call; other numbers are inactive results; . = no result shown. Hits are enriched below; roughly 12% of the tested compounds scored in any of these assays.

SMILES	ROMK mod	WT yeast gro inh	m-calpain inh	Lmaj promast	KCC2 mod
CCNC(=S)N/N=C(\C)c1ccc(Cl)s1	.	14.0	12.5	4.7	19.4*
CC(C)(C)c1ccc(C(=O)N/N=C2\C3CN4CCN(C3)CC2(c2ccccc2)C4)cc1	1.34	97.8*	0.4	-4.4	1.36
CC(=O)c1sc(NC(=O)c2cc(-c3ccccc3)nn2-c2ccccc2)nc1C	1.14	43.1	18.6	18.6	3.31
CC(C)CSc1ccc(S(=O)(=O)NCC(=O)O)cc1[N+](=O)[O-]	0.547	4.6	28.4	-5.4	-0.0143
Cc1ccc(-c2noc(CCC(=O)NCCc3ccccc3Cl)n2)cc1	.	22.7	14.9	-0.2	0.0128
O=C(CN(Cc1ccco1)C(=O)CCC(=O)Nc1ccccn1)NCCc1ccccc1	.	-6.8	-0.4	98.0*	-0.49
O=S(=O)(c1cccc(C(F)(F)F)c1)N(CCCN1CCOCC1)Cc1cccs1	.	0.5	-10.9	100.3*	-0.478
COc1ccc(C(C(N)=O)c2ncc(C(F)(F)F)cc2Cl)cc1 (stereo not given)	0.0211	1.4	16.1	-4.3	0.507
COc1nc(Nc2ccc(C(C)C)cc2)nc(OC)n1	0.0573	16.9	-8.3	86.2*	0.0838
S=C1NC(C23CC4CC(CC(C4)C2)C3)=CC(c2ccc3c(c2)OCO3)N1 (stereo not given)	-0.543	76.6*	-91.8	25.2	-0.303
COc1cc(CNCc2ccccn2)ccc1OCc1ccc(Cl)c(Cl)c1	-1.79	72.2*	26.9	100.0*	3.74
Fc1cccc(-c2cc3nc(-c4ccccc4)cc(N4CCC5(CC4)OCCO5)n3n2)c1	-0.534	48.9	-244.7	36.3	0.246
CC1(C)CC2CC(C)(CN2C(=O)c2ccc([N+](=O)[O-])cc2)C1 (stereo not given)	-0.459	26.5	20.5	6.6	-1.52
CCN(CC)S(=O)(=O)c1ccc(O)c(C(=O)OCC(=O)N2c3ccccc3CC2C)c1 (stereo not given)	.	.	-21.5	.	-1.27
COc1ccc(-c2ncccc2O)cc1	-0.0596	1.4	-307.8	0.5	0.143
CCOCCCN(C(=O)Cn1nnc(-c2ccc(C)o2)n1)C(C(=O)NCC1CCCO1)c1ccc(F)cc1 (stereo not given)	.	.	8.8	.	0.302
CC(C)Nc1nc(-c2ccccn2)nc(-c2ccccc2)c1C#N	-0.214	-2.9	-43.4	23.3	-1.12
Cc1[nH]nc2c1C(c1cc(Br)cs1)C(C#N)=C(N)O2 (stereo not given)	-1.83	17.3	28.4	98.7*	-0.0168
O=C(Cn1cc(C(F)(F)F)ccc1=O)N/N=C/c1cccc(Cl)c1Cl	0.0568	1.1	26.4	74.9*	-1.32
Cc1ccc(NC(=O)NCc2ccc3c(c2)OCO3)cc1C	0	-6.6	41.2	-0.5	0
OCC1(CCOc2ccccc2)CCN(Cc2ccc3c(c2)OCCO3)CC1	-2.32	10.8	4.4	91.8*	0.365
Cc1c[nH]c2cccc(OCC(O)CNC(C)(C)C)c12 (stereo not given)	.	-0.3	20.6	0.0	0.976
C/C(Cn1nc([N+](=O)[O-])cc1C)=N\NC(=O)c1cccc(Br)c1	.	9.4	-2.7	85.8*	0.0772
Cc1cccc(Nc2nc(N)c([N+](=O)[O-])c(N3CC(C)CC(C)C3)n2)c1 (stereo not given)	-0.847	95.9*	43.6	92.8*	-0.561
COc1ccc(Nc2nc(-c3ccccc3)c3ccccc3n2)cc1	-0.947	64.0*	34.6	34.4	0.13
SMILES	ROMK mod	WT yeast gro inh	m-calpain inh	Lmaj promast	KCC2 mod
O=C1c2cccc(Sc3ccccc3)c2C(=O)c2c(Sc3ccccc3)cccc21	.	.	50.3*	.	-0.476
Cc1cccc2c1[nH]c1nc(N/N=C\c3ccco3)nnc12	.	-0.3	-77.9	61.0*	0.143
CC(=O)c1cccc(NC(=S)NC(=O)c2ccc(Br)cc2)c1	0	5.7	19.9	54.5*	1.51
CCN1CCN(C(=S)NCC(C)C)CC1	-0.425	-6.4	-5.0	6.6	1.31
Cc1nnc(SCc2nc(N)nc(Nc3ccccc3)n2)s1	.	6.2	-9.3	1.1	0.497
Oc1ccc(Br)cc1C=Nc1ccc2c3c(cccc13)CC2	-0.0668	-0.8	-337.2	70.7*	0.535
O=C(Cn1cnc2ccccc21)Nc1ccc(F)c(F)c1	.	-8.4	9.1	15.3	-0.261
O=Cc1cn(CC(=O)N2CCCCC2)c2ccccc12	-0.00163	-1.7	-13.1	-4.2	1.04
CCOc1cc(CNCCc2ccc(S(N)(=O)=O)cc2)ccc1OCc1ccccc1	-1.07	-10.9	1.1	100.5*	-0.174
O=C(CCCn1c(SCc2cccc([N+](=O)[O-])c2)nc2ccccc2c1=O)NCC1CCCO1 (stereo not given)	0.186	16.0	-36.6	33.0	-0.108
CC1CCc2c(sc(NS(=O)(=O)c3ccccc3)c2C(=O)OC(C)C)C1 (stereo not given)	0.0876	-2.3	-37.4	-6.7	10.2*
CN(C)c1ccc(C=Nc2ccc(N(C)C)cc2)cc1	.	21.0	-4.4	71.1*	-0.767
COc1ccc(NC(=O)COc2ccc(C(=O)NC3CCCc4ccccc43)cc2OC)cc1 (stereo not given)	0.0501	5.0	29.2	-5.0	-0.246
CCC(C)(C)NC(=O)C(c1ccco1)N(C(=O)CNC(=O)c1cccs1)c1cccnc1 (stereo not given)	.	-13.6	18.4	-3.8	1.41
c1ccc(-c2noc(-c3ccc4c(c3)OCO4)n2)nc1	.	64.4*	-28.3	-6.3	1.01
COc1ccc(-c2cnnn2-c2ccc(NC(=O)c3ccc(S(=O)(=O)N4CCCCC4)cc3)cc2)cc1OC	0.343	-7.7	-51.9	96.1*	-1.27
COc1cc2c(cc1NC(=O)CN1CCN(S(=O)(=O)c3ccc(C)cc3)CC1)oc1ccccc12	0.109	9.4	-63.0	32.4	-0.383
NS(=O)(=O)c1ccc(NC(=O)COc2ncnc3c2cnn3-c2ccccc2)cc1	-0.63	-4.8	5.7	-2.0	1.12
Clc1ccc(OCCn2ccnc2)c(Br)c1	0.0155	47.9	20.4	30.9	-0.0864
N#CCSc1nc2c(cc1C#N)CCCCCC2	-0.595	-2.4	-114.8	8.6	.
O=C(COc1ccc2ccc(=O)oc2c1)N1CCN(c2ccccc2)CC1	-0.284	-10.5	-153.3	69.3*	-0.859
CNc1nc(-c2ccc3c(c2)CCN3C(=O)c2ccccc2C)cs1	0.497	9.7	-75.6	7.6	.
CS(=O)c1nc(-c2ccc(Br)cc2)cc(-c2ccccc2)c1C#N (stereo not given)	.	6.9	-58.0	100.4*	0.00596
CS(=O)(=O)N1CCN(c2ncnc3c2cnn3-c2ccccc2)CC1	-0.31	-19.4	-12.7	-6.7	-1.32
C=CCc1c(C)nc(SC)nc1Nc1ccc(C(=O)O)cc1	-0.057	-0.2	-6.8	-3.4	-0.882
Nc1cc(-c2cccc(Br)c2)nn1Cc1ccccc1	-1.03	10.1	16.8	3.4	-2
Cc1noc(C)c1COc1cccc(C(=O)NCc2cccc(Cl)c2)c1	.	38.4	7.7	73.0*	-0.873
CCCCSc1nnc(-c2ccccc2)c2ccccc12	.	82.0*	46.7	6.5	-0.24
CCOC(=O)c1cnc2ccc(OCC)cc2c1N1CCN(c2ccccc2)CC1	.	73.8*	31.6	34.7	2.02
COc1ccccc1-n1c(=O)c(C#N)c(-c2ccc([N+](=O)[O-])cc2)c2cc(C(=O)c3ccccc3O)cnc21	.	.	-63.2	.	1.42
